From PubChem
Hits are enriched below; roughly 12% of the tested compounds scored in any of these assays.
HP1b binding inh = HP1-beta chromodomain-methylated histone interaction inhibition; P83916; AlphaScreen HP1-beta / biotin-H3K9me3 peptide binding; Potency, µM (highest dose often 114 µM), hits mostly inhibitors; hit rate 0.56% among 390,000; also: nearly all actives have a fitted effect of over 70% in size
Target sequence (P83916 whole entry, looked up): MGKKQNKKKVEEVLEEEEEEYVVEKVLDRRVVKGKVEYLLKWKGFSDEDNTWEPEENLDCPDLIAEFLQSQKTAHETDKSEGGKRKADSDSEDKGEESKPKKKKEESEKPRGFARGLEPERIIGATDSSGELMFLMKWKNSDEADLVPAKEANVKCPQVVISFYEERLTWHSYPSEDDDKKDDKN
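Compound inhibition of the preformed complex between 50 nM HP1-beta and 50 nM biotinylated H3K9me3 peptide was read by AlphaScreen. Buffer was PBS pH 7.4 with 0.01% Tween-20. Incubations ran 30 min at room temperature, with 10 ug/mL donor/acceptor beads.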
BAZ2B inh = inhibitors of human BAZ2B bromodomain. Q9UIF8. AlphaScreen BAZ2B-H3K14Ac peptide displacement. Potency, µM (top dose mostly 114 µM), most hits filed as inhibitors. hit rate 4.4% among 360,000. AID 504333; also: nearly all actives have a fitted effect of over 60% in size
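Inhibition is scored as reduced AlphaScreen emission. The BAZ2B/b-H3(5-23)K14Ac complex (50 nM each) in PBS pH 7.4, 0.01% Tween-20 meets compound (up to 110 uM) for 30 min at RT before bead addition.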
G9a inh = blocks human histone lysine methyltransferase G9a; AID 504332; hit rate 8.8% among 350,000; Potency, µM (series often up to 102 µM), hits mostly inhibitors; G9a H3K9 monomethylation, AlphaScreen, 2 h; also: nearly all actives have a fitted effect of over 75% in size
Target sequence (Q96KQ7 913-1193 limits assumed): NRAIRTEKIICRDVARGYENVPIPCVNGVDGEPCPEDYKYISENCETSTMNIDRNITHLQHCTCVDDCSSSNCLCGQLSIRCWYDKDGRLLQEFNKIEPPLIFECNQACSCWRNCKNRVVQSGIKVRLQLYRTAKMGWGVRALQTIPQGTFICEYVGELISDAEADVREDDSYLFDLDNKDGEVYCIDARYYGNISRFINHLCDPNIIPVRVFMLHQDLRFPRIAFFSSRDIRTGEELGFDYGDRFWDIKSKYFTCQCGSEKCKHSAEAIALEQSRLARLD
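Methyltransferase reactions run at room temperature for 2 h (20 nM enzyme, 500 nM biotin-H3K9 peptide, 20 uM SAM) after a 15 min compound preincubation; product detected by AlphaScreen beads and anti-H3K9me1 antibody.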
JMJD2A Tudor inh = inhibitors of human JMJD2A Tudor domain | AlphaScreen JMJD2A-Tudor / H3K4me3 peptide binding | hit rate 4.4% among 390,000 | Potency, µM (highest dose often 114 µM), most hits filed as inhibitors | AID 504339 | O75164; also: nearly all actives have a fitted effect of over 50% in size
PLK1 PBD block = blocks phosphopeptide binding to human PLK1 polo-box domain; P53350; Plk1 PBD binding of FITC phosphopeptide, fluorescence polarization; Potency, µM, usual class: inhibitors; hit rate 2.8% among 360,000; AID 720504; also: series mostly up to about 57 µM; nearly all actives have a fitted effect of over 65% in size
Sfp inh = Sfp phosphopantetheinyl transferase inhibition. Biochemical Sfp PPTase activity, qHTS. Potency, µM, actives largely listed as inhibitors. hit rate 3.5% among 310,000. AID 1490;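 also: the enzyme is Sfp with the accession as filed and its product quenches rhodamine fluorescence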
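Compounds were incubated with enzyme (final 15 nM) for 15 min at room temperature before substrate addition started the reaction. Fluorescence at 525 nm excitation, 598 nm emission was recorded immediately and after 30 minutes.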
Large screens that a line does not name were inactive. Calls follow the shape of the dose curve; as a rule, active = well fitted curve in the direction sought with a large enough effect; inconclusive = small, poorly fitted or top-dose-only effect, or another doubt; inactive = no such curve, though single readings can be large; an effect the other way counts as inactive or inconclusive.

Cc1cc(S(=O)(=O)N(Cc2ccccn2)Cc2ccco2)ccc1-n1cnnn1	BAZ2B inh inconclusive, G9a inh 25.1µM
O=S(=O)(NCc1ccc(F)cc1)c1ccc(-n2cccn2)cc1	none
CC(Oc1ccccc1)C(=O)OCC(=O)N1CC(=O)Nc2ccccc21 (stereo not given)	none
CCOC(=O)c1[nH]c(C)c(C(=O)N2CCN(c3cccc(Cl)c3)CC2)c1C	BAZ2B inh 50µM, G9a inh inconclusive, JMJD2A Tudor inh inconclusive
COc1ccc(-n2cc(-c3ccc(Cl)cc3)[nH]c2=S)cc1	none (no result: G9a inh)
CCOC(=O)c1c(N)sc2c1CCCC2	BAZ2B inh inconclusive, G9a inh inconclusive, JMJD2A Tudor inh inconclusive, PLK1 PBD block inconclusive, Sfp inh inconclusive
COc1cc(C(C2=C(O)CC(C)(C)CC2=O)C2C(=O)CC(C)(C)CC2=O)cc(OC)c1OC (stereo not given)	BAZ2B inh inconclusive, G9a inh inconclusive, PLK1 PBD block 19µM, Sfp inh 50µM
CS(=O)(=O)c1ccc(C(=O)OCC(=O)NC(=O)C2CCCCC2)cc1[N+](=O)[O-]	Sfp inh 25µM
O=C(NCCSCc1c(F)cccc1Cl)C1CCN(S(=O)(=O)Cc2ccccc2)CC1	none (no result: PLK1 PBD block, Sfp inh)
COc1ccc2nc(SCC(=O)c3c(N)n(C4CC4)c(=O)[nH]c3=O)[nH]c2c1	G9a inh 7.1µM (no result: Sfp inh)
CCc1ccc(Nc2cc(C)nc3nc(Cc4ccc(Cl)cc4)nn23)cc1	none (no result: PLK1 PBD block, Sfp inh)
O=C(NCc1cc(F)cc2c1OCCO2)[C@H]1C[C@@H]1[C@H](NP(=O)(c1ccccc1)c1ccccc1)c1ccccc1	none (no result: HP1b binding inh, BAZ2B inh, G9a inh, JMJD2A Tudor inh, PLK1 PBD block)
Cc1ccc2nc(N(CCCN(C)C)C(=O)c3ccc(Br)s3)sc2c1	G9a inh inconclusive
Cc1[nH]n(-c2cccc([N+](=O)[O-])c2)c(=O)c1-c1ccccc1	BAZ2B inh inconclusive
Nc1cc(N)cc(C(=O)OCC(=O)Nc2cc(S(=O)(=O)N3CCCCC3)ccc2Cl)c1	HP1b binding inh 50µM, BAZ2B inh 25µM, G9a inh 32µM, JMJD2A Tudor inh 35µM
O=c1c(-c2ccc([N+](=O)[O-])cc2)coc2c(O)c(O)ccc12	BAZ2B inh 39.8µM, G9a inh 8.91µM
CCC(c1nnnn1C(C)(C)C)N(Cc1ccco1)Cc1cc2cccc(C)c2[nH]c1=O (stereo not given)	BAZ2B inh inconclusive, G9a inh inconclusive, Sfp inh 56µM
COc1ccc2cc(C)c3nnc(SCC(=O)Nc4nc(-c5ccccc5)cs4)n3c2c1	Sfp inh 79µM
Clc1ccc(CSc2nnc(NC3=NCCCCC3)s2)cc1	none
Cc1cc(CC(C)C)n(-c2nc3ccccc3c(=O)n2OCC(N)=O)n1	PLK1 PBD block 21.2µM
CCN1CCN(CC(O)COc2ccc(C)c(C)c2)CC1 (stereo not given)	none
CN1CCN(CC(O)COc2ccc(OCC(O)CN3CCN(C)CC3)cc2)CC1 (stereo not given)	none
CCn1c(C)nc2cc(S(=O)(=O)N3CCCC3)ccc21	PLK1 PBD block inconclusive
Cc1ccc(NC(=O)CSc2nc3ccc(Nc4nc(N5CCOCC5)nc(N5CCOCC5)n4)cc3s2)cc1	G9a inh 35µM, Sfp inh inconclusive
CC(=O)Nc1cccc(C(=O)OCC(=O)NC(=O)C2CCCCC2)c1	none (no result: BAZ2B inh, G9a inh, PLK1 PBD block, Sfp inh)
O=C(NCCCn1ccnc1)C(=O)NCC1OCCCN1S(=O)(=O)c1ccccc1 (stereo not given)	BAZ2B inh 14µM
O=C(c1ccc(F)cc1)N1CCCCC(S(=O)(=O)c2ccccc2)C1=O (stereo not given)	G9a inh inconclusive, Sfp inh 79.4µM
C=CCOc1ccccc1CNc1cccc(F)c1	none
Cn1c(-c2ccc(F)cc2)cnc1SCC(=O)N1CCCCC1	none
CC1=NN(c2nc(-c3ccc(C)cc3)cs2)C(=O)C1N=Nc1cccc(C)c1 (stereo not given)	HP1b binding inh inconclusive, BAZ2B inh inconclusive, G9a inh inconclusive, JMJD2A Tudor inh inconclusive
COc1ccc(S(=O)(=O)NC(C)C(=O)NCc2ccccn2)cc1Cl (stereo not given)	none
CCCOc1cccc(C2C(C(=O)c3ccco3)=C(O)C(=O)N2CCN(CC)CC)c1 (stereo not given)	G9a inh inconclusive
CC(C)N(Cc1nccn1C)C(=O)c1cc(COc2ccc(-n3cncn3)cc2)on1	none (no result: BAZ2B inh, G9a inh, Sfp inh)
Cc1cc(C)c(S(=O)(=O)NCc2ccc3c(c2)CCN3C(=O)c2ccccc2)c(C)c1	none (no result: PLK1 PBD block, Sfp inh)
COc1ccc(C2C(C(=O)O)c3ccccc3C(=O)N2C)cc1Br (stereo not given)	G9a inh 4µM
Cc1cccc(-c2nnc(SCC#N)n2C)c1	PLK1 PBD block 27µM (no result: G9a inh)
COC(=O)c1ccccc1NC(=O)CC(NCc1ccccc1)C(=O)O (stereo not given)	JMJD2A Tudor inh 28µM (no result: BAZ2B inh, G9a inh, Sfp inh)
CCSc1nnc(N2C(=O)C(O)=C(C(=O)c3ccco3)C2c2cccc(OC)c2)s1 (stereo not given)	BAZ2B inh inconclusive, G9a inh 35µM, JMJD2A Tudor inh 89µM, PLK1 PBD block inconclusive, Sfp inh inconclusive
O=C(CNC1=NCCC1)c1ccc(Cl)cc1	G9a inh 28µM
O/N=C(\CN1CCCCC1)c1ccccc1	none
CC(Sc1nc2ccccc2c(=O)[nH]1)C(=O)O (stereo not given)	G9a inh 3.2µM
CCCCCCCCCCOC(=O)c1csc2nnsc12	G9a inh inconclusive
Clc1cc(Br)ccc1OCCn1ccnc1	HP1b binding inh inconclusive, BAZ2B inh 22µM, G9a inh 8.9µM, JMJD2A Tudor inh 3.2µM
CCC(=O)Nc1ncc2c(n1)CC(c1ccco1)CC2=O (stereo not given)	none
O=C(NCC1CCN(Cc2ccccc2Cl)CC1)c1cc2ccc3cccnc3c2[nH]1	G9a inh inconclusive (no result: PLK1 PBD block, Sfp inh)
CCOC(=O)C1=C(C)NC(C)=C(C(=O)OCC)C1C(=O)OCC(=O)NC1(C#N)CCCCC1	none (no result: Sfp inh)
Cc1ccc(C(=O)Nc2ccccc2C(=O)NC(Cc2c[nH]c3ccccc23)C(=O)O)cc1 (stereo not given)	BAZ2B inh 79µM, PLK1 PBD block inconclusive
N#Cc1ccccc1OCCCNC1CCCC1	HP1b binding inh inconclusive, BAZ2B inh inconclusive, G9a inh 20µM
O=C(Nc1ccccn1)Nc1cccs1	BAZ2B inh inconclusive, G9a inh 56.2µM, Sfp inh 50.1µM
Cc1cc(C)cc(-n2cc(C(=O)O)c(=O)cc2C)c1	BAZ2B inh 79µM, G9a inh 28µM
Cc1cccc(C)c1-n1c(C)nn(-c2ncc(C(F)(F)F)cc2Cl)c1=O	none
